Data from PubChem BioAssay AID1159580 (chemical genetic matrix, 2015).
Screen size: about 5,500 compounds; about 2,000 (36%) were called active. Inconclusive results (about 18%) are left out. Cut-off read from the data, not from the text of the source: active = normalized growth mostly below about 0.91 (no sharp cut-off); inconclusive = no clear call, values can overlap the other calls; inactive = mostly above about 0.92. Some of the results follow.

Experiment: chemical genetic growth profiling, strain panel (AID 1159580);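 note: tested at 20 µM; growth read once vehicle control cultures reached saturation at 30 °C; 1 = growth at the plate median or of vehicle wells; lower values mean less growth of the strain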
Details: growth OD

Measured: normalized growth

COc1ccc2c(=O)c(CC(=O)O)coc2c1
inactive: S. cerevisiae deletion strains, locus YJR066W, strain TOR1, stronger effect = lower value 0.902 | S. cerevisiae deletion strains, locus YJR075W, strain HOC1, stronger effect = lower value 1.01 | S. cerevisiae deletion strains, locus YKL009W, strain mrt4, stronger effect = lower value 0.981 | S. cerevisiae deletion strains, locus YKL068W, stronger effect = lower value 0.993 | S. cerevisiae deletion strains, locus YKL085W, strain MDH1 (second series), stronger effect = lower value 1.01 | S. cerevisiae deletion strains, locus YKL085W, strain MDH1, stronger effect = lower value 1.01 | S. cerevisiae deletion strains, locus YKL160W, strain elf1, stronger effect = lower value 1.04 | S. cerevisiae deletion strains, locus YKL190W, strain CNB1, stronger effect = lower value 1 | S. cerevisiae deletion strains, locus YKR001C, strain vps1, stronger effect = lower value 1.03 | S. cerevisiae deletion strains, locus YKR026C, strain gcn3, stronger effect = lower value 0.985 | S. cerevisiae deletion strains, locus YKR091W, strain srl3, stronger effect = lower value 0.99 | S. cerevisiae deletion strains, locus YLL001W, strain dnm1, stronger effect = lower value 1 | S. cerevisiae deletion strains, locus YLL026W, stronger effect = lower value 0.982 | S. cerevisiae deletion strains, locus YLL041C, strain sdh2, stronger effect = lower value 0.98 | S. cerevisiae deletion strains, locus YLR027C, strain aat2, stronger effect = lower value 0.977 | S. cerevisiae deletion strains, locus YLR039C, strain RIC1, stronger effect = lower value 1.07 | S. cerevisiae deletion strains, locus YLR058C, strain SHM2, stronger effect = lower value 0.999 | S. cerevisiae deletion strains, locus YLR102C, strain apc9, stronger effect = lower value 0.992 | S. cerevisiae deletion strains, locus YLR113W, strain HOG1, stronger effect = lower value 0.992 | S. cerevisiae deletion strains, locus YLR221C, strain rsa3, stronger effect = lower value 0.966 | S. cerevisiae deletion strains, locus YLR258W, strain gsy2, stronger effect = lower value 0.992 | S. cerevisiae deletion strains, locus YLR262C, strain YPT6 (second series), stronger effect = lower value 1 | S. cerevisiae deletion strains, locus YLR262C, strain YPT6, stronger effect = lower value 1.03 | S. cerevisiae deletion strains, locus YLR268W, strain sec22, stronger effect = lower value 1.02 | S. cerevisiae deletion strains, locus YLR320W, strain mms22, stronger effect = lower value 0.972 | S. cerevisiae deletion strains, locus YLR330W, strain CHS5, stronger effect = lower value 1.01 | S. cerevisiae deletion strains, locus YLR342W, strain FKS1 (second series), stronger effect = lower value 1.05 | S. cerevisiae deletion strains, locus YLR342W, strain FKS1, stronger effect = lower value 0.989 | S. cerevisiae deletion strains, locus YLR357W, strain rsc2, stronger effect = lower value 0.988 | S. cerevisiae deletion strains, locus YLR370C, strain arc18, stronger effect = lower value 0.974 | S. cerevisiae deletion strains, locus YLR371W, strain rom2, stronger effect = lower value 0.997 | S. cerevisiae deletion strains, locus YLR384C, strain iki3, stronger effect = lower value 0.966 | S. cerevisiae deletion strains, locus YLR418C, strain cdc73, stronger effect = lower value 0.971 | S. cerevisiae deletion strains, locus YML016C, strain PPZ1, stronger effect = lower value 1 | S. cerevisiae deletion strains, locus YML032C, strain rad52, stronger effect = lower value 1 | S. cerevisiae deletion strains, locus YML120C, strain ndi1, stronger effect = lower value 1 | S. cerevisiae deletion strains, locus YML124C, strain tub3, stronger effect = lower value 0.994 | S. cerevisiae deletion strains, locus YMR058W, strain fet3, stronger effect = lower value 0.983 | S. cerevisiae deletion strains, locus YMR078C, strain ctf18, stronger effect = lower value 0.992 | S. cerevisiae deletion strains, locus YMR125W, strain sto1, stronger effect = lower value 1 | S. cerevisiae deletion strains, locus YMR129W, stronger effect = lower value 0.985 | S. cerevisiae deletion strains, locus YMR205C, strain PFK2, stronger effect = lower value 1.05 | S. cerevisiae deletion strains, locus YMR223W, strain ubp8, stronger effect = lower value 0.994 | S. cerevisiae deletion strains, locus YMR231W, strain pep5, stronger effect = lower value 0.972 | S. cerevisiae deletion strains, locus YMR307W, strain GAS1, stronger effect = lower value 1.06 | S. cerevisiae deletion strains, locus YNL067W, strain RPL9B, stronger effect = lower value 0.999 | S. cerevisiae deletion strains, locus YNL071W, strain lat1, stronger effect = lower value 0.986 | S. cerevisiae deletion strains, locus YNL183C, strain NPR1, stronger effect = lower value 0.972 | S. cerevisiae deletion strains, locus YNL209W, strain ssb2, stronger effect = lower value 1.03 | S. cerevisiae deletion strains, locus YNL233W, strain BNI4, stronger effect = lower value 1 | S. cerevisiae deletion strains, locus YNL248C, strain rpa49, stronger effect = lower value 0.984 | S. cerevisiae deletion strains, locus YNL250W, strain rad50, stronger effect = lower value 0.96 | S. cerevisiae deletion strains, locus YNL271C, strain bni1, stronger effect = lower value 0.986 | S. cerevisiae deletion strains, locus YNL298W, strain CLA4, stronger effect = lower value 0.992 | S. cerevisiae deletion strains, locus YNL307C, strain MCK1, stronger effect = lower value 1 | S. cerevisiae deletion strains, locus YNL322C, strain KRE1 (second series), stronger effect = lower value 0.969 | S. cerevisiae deletion strains, locus YNL322C, strain KRE1, stronger effect = lower value 1 | S. cerevisiae deletion strains, locus YNR049C, strain mso1, stronger effect = lower value 0.973 | S. cerevisiae deletion strains, locus YNR052C, strain pop2, stronger effect = lower value 0.952 | S. cerevisiae deletion strains, locus YOL012C, strain htz1 1.05 | S. cerevisiae deletion strains, locus YOL147C, strain pex11, stronger effect = lower value 0.991 | S. cerevisiae deletion strains, locus YOR001W, strain rrp6, stronger effect = lower value 0.917 | S. cerevisiae deletion strains, locus YOR061W, strain CKA2, stronger effect = lower value 1.01 | S. cerevisiae deletion strains, locus YOR069W, strain VPS5, stronger effect = lower value 0.987 | S. cerevisiae deletion strains, locus YOR070C, strain gyp1, stronger effect = lower value 0.981 | S. cerevisiae deletion strains, locus YOR080W, strain dia2, stronger effect = lower value 0.981 | S. cerevisiae deletion strains, locus YOR083W, strain WHI5, stronger effect = lower value 1.04 | S. cerevisiae deletion strains, locus YOR106W, strain vam3, stronger effect = lower value 1.01 | S. cerevisiae deletion strains, locus YOR136W, strain idh2, stronger effect = lower value 0.981 | S. cerevisiae deletion strains, locus YOR144C, strain elg1, stronger effect = lower value 0.993 | S. cerevisiae deletion strains, locus YOR184W, strain ser1, stronger effect = lower value 1.07 | S. cerevisiae deletion strains, locus YOR231W, strain MKK1, stronger effect = lower value 1 | S. cerevisiae deletion strains, locus YOR265W, strain rbl2, stronger effect = lower value 0.973 | S. cerevisiae deletion strains, locus YOR270C, strain vph1, stronger effect = lower value 0.978 | S. cerevisiae deletion strains, locus YOR290C, strain snf2, stronger effect = lower value 1.01 | S. cerevisiae deletion strains, locus YOR316C, strain cot1, stronger effect = lower value 0.991 | S. cerevisiae deletion strains, locus YPL051W, strain arl3, stronger effect = lower value 0.996 | S. cerevisiae deletion strains, locus YPL055C, strain LGE1, stronger effect = lower value 1.08 | S. cerevisiae deletion strains, locus YPL078C, strain atp4, stronger effect = lower value 1.03 | S. cerevisiae deletion strains, locus YPL106C, strain sse1, stronger effect = lower value 1.03 | S. cerevisiae deletion strains, locus YPL240C, strain hsp82, stronger effect = lower value 0.974 | S. cerevisiae deletion strains, locus YPL241C, strain CIN2, stronger effect = lower value 1.01 | S. cerevisiae deletion strains, locus YPL256C, strain CLN2, stronger effect = lower value 0.983 | S. cerevisiae deletion strains, locus YPR119W, strain clb2, stronger effect = lower value 0.985 | S. cerevisiae deletion strains, locus YPR141C, strain kar3, stronger effect = lower value 0.99 | S. cerevisiae deletion strains, locus YPR163C, strain tif3, stronger effect = lower value 0.995 | S. cerevisiae deletion strains, locus YPR167C, strain met16, stronger effect = lower value 0.976 | S. cerevisiae deletion strains, strain wtn01, stronger effect = lower value 1.04 | S. cerevisiae strains, strain wild type, stronger effect = lower value 1.02
